# From PubChem BioAssay (NCATS)
# Where “and” joins values, the source holds several entries; their conditions need not be identical. Identical values can stand only once. Records with an inconclusive call do not appear. A call without a number means that no potency is given here. Calls of active or inactive are those of the source. Calls come from the whole dose curve. Starred links: 1 amine or outer side, 2 acyl side, 3 side chain; linkers in the order of their positions; H or OH if unused. Positions of bridges follow the written chain, without caps; N, C: chain ends. Non-standard residues stand in square brackets, D forms with d. Residues, ends and D or L forms follow the SMILES beside them. ξ: configuration not given here. *: point of attachment. ΔAla(3-NHCONH2) = NC(=O)NC=C(N)C(=O)O; X1 = NC1=NCCC(C(N[*:1])C(=O)[*:2])N1; ξβ3hOrn = NCCCC(N)CC(=O)*; Dap = NC[CH](N)C(=O)O
# Tests used:
# [1] = Cytotoxicity counterscreen for inhibitors of SARS-CoV-2 cell entry (AID 1645845); conditions: cell viability (SARS-CoV-2 entry assay cells); series mostly up to 57.1 µM; note: nearly all actives have a fitted effect of over 50% in size
# In short: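 48 h compound treatment (after 1 h preincubation), HEK293-ACE2 cells, 37 C/5% CO2; ATP luminescence endpoint; normalized to cell wells and media blanks.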
# [2] = Primary qHTS to identify inhibitors of SARS-CoV-2 cell entry (AID 1645846); conditions: SARS-CoV-2 pseudovirus cell entry assay, luminescence; activity change, negative = inhibition: at 57.1 µM (top of the series) unless noted; series mostly up to 57.1 µM; note: nearly all actives have a fitted effect of over 45% in size; note: potency is the fitted concentration of half-maximal effect
# In short: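 Data are normalized to wells receiving SARS-CoV-2-S pseudoparticles and those given bald particles. Entry signal was luciferase luminescence in stable hACE2 Expi293F cells, 48 hr post-infection, after 1 hr compound pretreatment.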
structure (smiles),measurement,setting,value
Cn1ccc2cc3c(cc21)CCN3C(=O)Nc1cccnc1,Potency,[1],inactive
same,"activity change, negative = inhibition",[2],-18.3%
N[C@@H](Cc1cc(I)c(Oc2cc(I)c(O)c(I)c2)c(I)c1)C(=O)O,Potency,[1],inactive
same,"activity change, negative = inhibition",[2],-14.2%
COc1ccc(OC)c(C(O)CNC(=O)CN)c1 (stereo unspecified),Potency,[1],inactive
same,"activity change, negative = inhibition",[2],-24%
CC(c1cc2ccccc2s1)N(O)C(N)=O (stereo unspecified),Potency,[1],inactive
same,"activity change, negative = inhibition",[2],4.54% and -93%
COc1ccccc1OCCNCC(O)COc1cccc2[nH]c3ccccc3c12 (stereo unspecified),Potency,[1],inactive
same,Potency,[2],22.4 µM (active)
CC1(C)S[C@@H]2[C@H](NC(=O)C(C(=O)O)c3ccccc3)C(=O)N2[C@H]1C(=O)O (stereo partly specified),Potency,[1],inactive
same,Potency,[2],inactive
NS(=O)(=O)Cc1noc2ccccc12,Potency,[1],inactive
same,Potency,[2],inactive
Cc1nc(-c2ccc(OCC(C)C)c(C#N)c2)sc1C(=O)O,Potency,[1],inactive
same,Potency,[2],inactive
COc1cc(Cc2cnc(N)nc2N)cc(OC)c1OC,Potency,[1],inactive
same,Potency,[2],inactive
COc1ccccc1OCC(O)CN1CCN(CC(=O)Nc2c(C)cccc2C)CC1 (stereo unspecified),Potency,[1],inactive
same,"activity change, negative = inhibition",[2],4.5% and -8.51%
Cc1cnc(C(=O)NCCc2ccc(S(=O)(=O)NC(=O)NC3CCCCC3)cc2)cn1,Potency,[1],inactive
same,"activity change, negative = inhibition",[2],3.67%
Cc1cc2c(s1)Nc1ccccc1N=C2N1CCN(C)CC1,Potency,[1],inactive
same,"activity change, negative = inhibition",[2],-19.8%
Cc1cccc(Nc2ccccc2C(=O)O)c1C,Potency,[1],inactive
same,Potency,[2],inactive
COc1nc(N)nc2c1ncn2[C@@H]1O[C@H](CO)[C@@H](O)[C@@H]1O,Potency,[1],inactive
same,Potency,[2],inactive
Oc1cn2c(n1)Nc1ccc(Cl)c(Cl)c1C2,Potency,[1],inactive
same,Potency,[2],inactive
CC(C)c1c(C(=O)Nc2ccccc2)c(-c2ccccc2)c(-c2ccc(F)cc2)n1CC[C@@H](O)C[C@@H](O)CC(=O)O,Potency,[1],inactive
same,"activity change, negative = inhibition",[2],-13%
N=c1nc(N2CCCCC2)cc(N)n1O,Potency,[1],inactive
same,"activity change, negative = inhibition",[2],-11.3%
COc1ccc2nc(S(=O)Cc3ncc(C)c(OC)c3C)[nH]c2c1 (stereo unspecified),Potency,[1],inactive
same,"activity change, negative = inhibition",[2],-4.15%
Cc1ccc(-n2nc(C(C)(C)C)cc2NC(=O)Nc2ccc(OCCN3CCOCC3)c3ccccc23)cc1,Potency,[1],inactive
same,"activity change, negative = inhibition",[2],-13.7%
C[C@@H](O)[C@H]1C(=O)N2C(C(=O)O)=C(S[C@@H]3CN[C@H](CNS(N)(=O)=O)C3)[C@H](C)[C@H]12,Potency,[1],inactive
same,"activity change, negative = inhibition",[2],-25.7%
CN(C)CCC=C1c2ccccc2C=Cc2ccccc21,Potency,[1],inactive
same,Potency,[2],14.1 µM (active)
O=C(NCCN1CCOCC1)c1ccc(Cl)cc1,Potency,[1],inactive
same,Potency,[2],inactive
CC(=O)SC[C@@H](C)C(=O)N1CCC[C@H]1C(=O)N[C@@H](Cc1ccccc1)C(=O)O,Potency,[1],inactive
same,"activity change, negative = inhibition",[2],-7.21%
NNCCc1ccccc1,Potency,[1],inactive
same,Potency,[2],inactive
CCOC(=O)[C@H](CCc1ccccc1)N[C@@H](C)C(=O)N1[C@H](C(=O)O)C[C@@H]2CCC[C@@H]21,Potency,[1],inactive
same,Potency,[2],inactive
Nc1nc(F)nc2c1ncn2[C@@H]1O[C@H](CO)[C@@H](O)[C@@H]1O,Potency,[1],inactive
same,"activity change, negative = inhibition",[2],3.89% and -17.8%
N[C@@H](C(=O)N[C@@H]1C(=O)N2C(C(=O)O)=C(Cl)CS[C@H]12)c1ccccc1,outcome,[1],inactive [at 11.3 µM]
same,outcome,[2],inactive [at 11.3 µM]
CN(CCOc1ccc(NS(C)(=O)=O)cc1)CCc1ccc(NS(C)(=O)=O)cc1,Potency,[1],inactive
same,"activity change, negative = inhibition",[2],4.03% and 4.22%
CCCCS(=O)(=O)N[C@@H](Cc1ccc(OCCCCC2CCNCC2)cc1)C(=O)O,Potency,[1],inactive
same,Potency,[2],inactive
COc1ccc([C@@H]2Sc3ccccc3N(CCN(C)C)C(=O)[C@@H]2OC(C)=O)cc1,Potency,[1],inactive
same,"activity change, negative = inhibition",[2],-17.1% and -9.97%
CCC1C(=O)OCC1Cc1cncn1C (stereo unspecified),Potency,[1],inactive
same,"activity change, negative = inhibition",[2],2.21%
CC(C)Oc1ccc2c(=O)c(-c3ccccc3)coc2c1,Potency,[1],inactive
same,Potency,[2],inactive
NCCCC(N)CC(=O)NCC1NC(=O)C(CO)NC(=O)C(N)CNC(=O)C(C2CCN=C(N)N2)NC(=O)C(=CNC(N)=O)NC1=O (stereo not drawn) (H-[Dap]S[Dap](ξβ3hOrn)[ΔAla(3-NHCONH2)][X1]; lactam 1-C; configuration not given here),outcome,[1],inactive [at 0.702 µM]
same,"activity change, negative = inhibition",[2],3.17% [at 0.702 µM]
O=C1OCCN1/N=C/c1ccc([N+](=O)[O-])o1,Potency,[1],inactive
same,Potency,[2],inactive
NC(=O)N1c2ccccc2CC(=O)c2ccccc21,Potency,[1],inactive
same,Potency,[2],inactive
COC(=O)CCc1ccc(OCC(O)CNC(C)C)cc1 (stereo unspecified),Potency,[1],inactive
same,"activity change, negative = inhibition",[2],-35%
CCCCCOC(=O)Nc1nc(=O)n([C@@H]2O[C@H](C)[C@@H](O)[C@H]2O)cc1F,Potency,[1],inactive
same,Potency,[2],inactive
O=C(O)CCNC(=O)c1ccc(N=Nc2ccc(O)c(C(=O)O)c2)cc1,Potency,[1],inactive
same,Potency,[2],inactive
